Calls of active or inactive are those of the source.
Legend:
Albumin (Bos taurus) = Albumin (Bos taurus) (UniProt P02769); experiment: compounds binding labelled BSA control protein – biochemical, small-molecule microarray, Alexa647 label, 635/667 nm fluorescence, artefact control for SMM control protein annotation, profiling panel (AID 1118); conditions: BSA-A647 binding, fluorescence 635 nm, higher = more signal;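 further: score merges 667 nm emission intensity and signal-to-noise per printed compound spot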
[1] = probe aXIP binding to arrayed compounds – biochemical, NeuroSMM set, 635/667 nm fluorescence, primary screen (AID 1119); conditions: small-molecule microarray, higher = more signal, called active from +8 up or from −8 down;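 further: probe is the protein aXip251-270 applied at 1 µg/mL to compound-printed slides; binding of probe to printed compounds measured as 667 nm fluorescence plus signal to noise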
[2] = probe aNOTCH3 binding on compound microarray – biochemical, small-molecule microarray, 635/667 nm fluorescence, primary screen (AID 1120); conditions: higher = more signal;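 further: probe is a biotin-tagged antibody raised against NOTCH3 rather than NOTCH3 protein; score merges spot fluorescence near 667 nm with spot signal to noise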
[3] = probe aNOTCH2 binding on compound microarray – biochemical, small-molecule microarray, 635/667 nm fluorescence, primary screen (AID 1121); conditions: higher = more signal;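 further: score merges feature fluorescence read at 667 nm with its signal to noise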
[4] = target: Carbonic anhydrase 2 (Homo sapiens) (UniProt P00918); experiment: compounds binding carbonic anhydrase 2 – biochemical, small-molecule microarray, Alexa647-labelled CAII, profiling panel (AID 1122); conditions: CAII-A647 binding fluorescence, higher = more signal
[5] = COS7 lysate on small-molecule microarray, probe aHis, 635 nm (AID 1123); conditions: COS7 cell lysate, fluorescence, higher = more signal;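 further: z-score combines 667nm fluorescence intensity with signal-to-noise per printed compound spot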
[6] = probe aLAP1 signal on lysate-treated microarray – cell lysate, small-molecule microarray, COS7 lysate, primary screen (AID 1124); conditions: probe aLAP1, fluorescence, higher = more signal;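 further: lysate comes from COS7 cells expressing LAP1 and is applied at 0.3 µg/mL; score merges spot fluorescence near 667 nm with signal-to-noise over triplicate slides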
Sam68 (KHDRBS1) = experiment: compounds binding KHDRBS1 protein – biochemical, small-molecule microarray, 635 nm fluorescence, primary screen (AID 1125); conditions: higher = more signal;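 further: score merges 667 nm channel intensity with signal to noise over triplicate slides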
[7] = tested on: Chordin-like protein 2 (CHRDL2); experiment: compounds binding chordin-like 2 – biochemical, small-molecule microarray, 635 nm fluorescence, primary screen (AID 1126); conditions: fluorescence 635 nm, higher = more signal;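 further: printed compound slides probed with Chrdl2 protein at 4 µg/mL for 1 h at 4 C; score merges 667 nm emission intensity with signal to noise over three replicate slides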
[8] = target: Concanavalin-A (Canavalia ensiformis) (UniProt P02866); experiment: compounds binding concanavalin A lectin – biochemical, small-molecule microarray, Alexa647 label, 635 nm, artefact control for SMM control protein annotation, primary screen (AID 1127); conditions: ConA-A647 binding fluorescence, higher = more signal;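 further: z combines 667 nm emission intensity with signal-to-noise across three replicate slides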
[9] = compounds binding Alexa647 anti-His antibody – biochemical, small-molecule microarray, 635 nm fluorescence, artefact control for SMM control protein annotation, primary screen (AID 1128); conditions: higher = more signal;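 further: score merges feature fluorescence with signal-to-noise for each printed compound spot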
[10] = tested on: Human papillomavirus type 1a E7 protein (residues 1-88); experiment: HPV1a E7 small-molecule binders, primary screen, biochemical, small-molecule microarray, residues 1-88, 635 nm (AID 1129); conditions: small-molecule microarray binding, fluorescence 635 nm; higher = more signal
[11] = target: Focal adhesion kinase 1 (Homo sapiens) (UniProt Q05397); experiment: PTK2 protein binding on printed compound slides – biochemical, small-molecule microarray, 635/667 nm fluorescence, BSA, DTT, primary screen (AID 1130); conditions: 635 nm fluorescence, higher = more signal;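 further: composite of spot emission at 667 nm and signal to noise over triplicate slides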
[12] = tested on: Fibrinogen (Alexa647-labelled); experiment: Alexa647-fibrinogen binding to printed small molecules – biochemical, small-molecule microarray, 635/667 nm fluorescence, artefact control for SMM control-protein annotation, profiling panel (AID 1131); conditions: fibrinogen-A647 binding fluorescence, higher = more signal;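 further: z-score merges 667 nm fluorescence with per-spot signal-to-noise over triplicate slides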
[13] = target: Follistatin (Homo sapiens) (UniProt P19883); experiment: FST protein binding to printed compounds – biochemical, small-molecule microarray, 635/667 nm fluorescence, primary screen (AID 1132); conditions: 635 nm fluorescence, higher = more signal
[14] = target: Fibroblast growth factor 2 (Homo sapiens) (UniProt P09038); experiment: basic fibroblast growth factor binding to printed compounds – biochemical, small-molecule microarray, 635/667 nm fluorescence, primary screen (AID 1133); conditions: FGF2, fluorescence 635/667, higher = more signal
[15] = JC-1 mitochondrial potential readout, lung cancer cells – cell-based, A549, JC-1 fluorescence, basal, 24 h, 100 nL, profiling panel (AID 1138); conditions: higher = more signal;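 further: A549 lung adenocarcinoma cells under basal conditions with no added stimulus; test concentration not given here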
Lefty1 = Lefty1 protein binding to printed compounds – biochemical, small-molecule microarray, 635/667 nm fluorescence, primary screen (AID 1139); conditions: fluorescence 635/667, higher = more signal
[16] = tested on: wheat germ agglutinin (Triticum aestivum), Alexa647-labelled; experiment: Alexa647-WGA lectin binding to printed small molecules – biochemical, small-molecule microarray, 635/667 nm fluorescence, artefact control for SMM control-protein annotation, profiling panel (AID 1140); conditions: WGA-A647 binding, 635 nm fluorescence, higher = more signal;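 further: score merges 667 nm feature emission with signal to noise over triplicate slides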
[17] = target: Luciferin 4-monooxygenase (Photinus pyralis) (UniProt P08659); experiment: inhibition of purified Photinus pyralis luciferase – biochemical, luminescence, purified enzyme, 2006 set, primary screen (AID 1141); conditions: purified firefly luciferase, SteadyGlo luminescence, 30 min; higher = more signal, called active from +8 up or from −8 down;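 further: cell-free assay with purified firefly luciferase at 100 ng per well in PBS; test concentration not given here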
Chain of Luciferin 4-monooxygenase (Photinus pyralis) (P08659 whole entry, looked up): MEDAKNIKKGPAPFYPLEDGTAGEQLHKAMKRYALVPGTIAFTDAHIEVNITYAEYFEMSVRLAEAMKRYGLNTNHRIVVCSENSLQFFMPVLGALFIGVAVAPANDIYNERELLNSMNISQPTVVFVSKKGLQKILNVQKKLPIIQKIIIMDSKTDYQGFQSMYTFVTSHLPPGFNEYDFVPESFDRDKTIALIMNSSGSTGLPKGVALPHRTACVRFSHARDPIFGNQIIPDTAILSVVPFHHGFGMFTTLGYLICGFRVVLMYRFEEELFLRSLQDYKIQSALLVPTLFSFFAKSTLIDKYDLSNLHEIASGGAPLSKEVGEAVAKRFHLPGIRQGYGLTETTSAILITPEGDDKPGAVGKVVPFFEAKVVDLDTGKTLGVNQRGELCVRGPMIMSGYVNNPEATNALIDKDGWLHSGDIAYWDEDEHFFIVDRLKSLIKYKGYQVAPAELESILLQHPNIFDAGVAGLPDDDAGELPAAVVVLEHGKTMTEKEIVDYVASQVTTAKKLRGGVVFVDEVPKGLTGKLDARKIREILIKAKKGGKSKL

Chain of Follistatin (Homo sapiens) (P19883 whole entry, looked up): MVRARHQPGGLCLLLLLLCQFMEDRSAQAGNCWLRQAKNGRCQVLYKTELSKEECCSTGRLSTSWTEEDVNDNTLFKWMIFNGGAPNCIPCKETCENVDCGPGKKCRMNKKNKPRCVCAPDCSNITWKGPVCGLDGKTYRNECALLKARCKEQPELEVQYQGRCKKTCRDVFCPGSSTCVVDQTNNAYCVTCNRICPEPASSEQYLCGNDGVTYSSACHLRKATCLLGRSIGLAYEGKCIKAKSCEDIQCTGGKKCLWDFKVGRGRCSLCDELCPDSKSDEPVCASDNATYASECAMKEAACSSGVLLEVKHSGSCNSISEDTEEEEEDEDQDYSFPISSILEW
Chain of Concanavalin-A (Canavalia ensiformis) (P02866 whole entry, looked up): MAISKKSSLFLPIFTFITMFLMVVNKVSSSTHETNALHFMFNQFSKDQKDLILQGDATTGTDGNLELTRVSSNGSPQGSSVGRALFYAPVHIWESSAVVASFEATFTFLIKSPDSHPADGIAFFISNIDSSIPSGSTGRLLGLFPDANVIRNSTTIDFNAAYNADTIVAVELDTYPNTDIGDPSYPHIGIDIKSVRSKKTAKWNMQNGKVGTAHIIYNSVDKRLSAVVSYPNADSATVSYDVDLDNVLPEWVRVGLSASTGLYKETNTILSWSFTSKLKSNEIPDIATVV
Chain of Fibroblast growth factor 2 (Homo sapiens) (P09038 whole entry, looked up): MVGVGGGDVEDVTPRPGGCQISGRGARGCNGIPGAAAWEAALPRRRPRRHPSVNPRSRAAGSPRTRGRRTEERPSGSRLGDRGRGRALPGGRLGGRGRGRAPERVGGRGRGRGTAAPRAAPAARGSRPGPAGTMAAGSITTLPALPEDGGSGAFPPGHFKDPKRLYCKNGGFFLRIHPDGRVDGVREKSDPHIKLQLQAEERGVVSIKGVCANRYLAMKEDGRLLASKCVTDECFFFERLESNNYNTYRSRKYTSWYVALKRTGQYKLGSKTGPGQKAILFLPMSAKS
Chain of Focal adhesion kinase 1 (Homo sapiens) (Q05397 whole entry, looked up): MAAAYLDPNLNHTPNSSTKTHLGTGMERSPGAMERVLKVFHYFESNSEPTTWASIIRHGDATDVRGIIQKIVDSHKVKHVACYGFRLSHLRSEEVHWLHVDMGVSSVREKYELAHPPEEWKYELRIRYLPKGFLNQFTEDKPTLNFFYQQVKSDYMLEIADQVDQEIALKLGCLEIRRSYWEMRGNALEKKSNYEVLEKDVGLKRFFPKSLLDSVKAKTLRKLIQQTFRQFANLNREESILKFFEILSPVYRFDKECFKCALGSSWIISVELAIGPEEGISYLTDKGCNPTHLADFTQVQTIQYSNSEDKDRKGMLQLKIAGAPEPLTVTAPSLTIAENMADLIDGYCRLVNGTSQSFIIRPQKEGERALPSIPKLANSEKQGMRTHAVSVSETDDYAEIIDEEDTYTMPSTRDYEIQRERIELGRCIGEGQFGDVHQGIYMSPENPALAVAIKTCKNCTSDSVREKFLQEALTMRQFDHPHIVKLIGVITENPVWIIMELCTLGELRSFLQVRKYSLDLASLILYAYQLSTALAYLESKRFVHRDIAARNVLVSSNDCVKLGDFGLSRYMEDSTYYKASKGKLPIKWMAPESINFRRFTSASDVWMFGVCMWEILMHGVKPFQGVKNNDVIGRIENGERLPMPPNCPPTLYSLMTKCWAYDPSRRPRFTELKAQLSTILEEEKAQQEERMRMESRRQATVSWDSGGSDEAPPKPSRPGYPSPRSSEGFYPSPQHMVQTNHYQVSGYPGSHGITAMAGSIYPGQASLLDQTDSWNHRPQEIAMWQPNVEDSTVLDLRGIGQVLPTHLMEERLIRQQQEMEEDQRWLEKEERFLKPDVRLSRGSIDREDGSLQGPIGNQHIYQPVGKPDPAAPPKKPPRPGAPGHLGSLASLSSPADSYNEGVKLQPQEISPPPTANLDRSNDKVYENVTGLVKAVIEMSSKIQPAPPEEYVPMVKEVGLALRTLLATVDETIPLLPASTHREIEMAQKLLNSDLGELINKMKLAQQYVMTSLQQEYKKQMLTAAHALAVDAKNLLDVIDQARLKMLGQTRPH
Chain of Albumin (Bos taurus) (P02769 whole entry, looked up): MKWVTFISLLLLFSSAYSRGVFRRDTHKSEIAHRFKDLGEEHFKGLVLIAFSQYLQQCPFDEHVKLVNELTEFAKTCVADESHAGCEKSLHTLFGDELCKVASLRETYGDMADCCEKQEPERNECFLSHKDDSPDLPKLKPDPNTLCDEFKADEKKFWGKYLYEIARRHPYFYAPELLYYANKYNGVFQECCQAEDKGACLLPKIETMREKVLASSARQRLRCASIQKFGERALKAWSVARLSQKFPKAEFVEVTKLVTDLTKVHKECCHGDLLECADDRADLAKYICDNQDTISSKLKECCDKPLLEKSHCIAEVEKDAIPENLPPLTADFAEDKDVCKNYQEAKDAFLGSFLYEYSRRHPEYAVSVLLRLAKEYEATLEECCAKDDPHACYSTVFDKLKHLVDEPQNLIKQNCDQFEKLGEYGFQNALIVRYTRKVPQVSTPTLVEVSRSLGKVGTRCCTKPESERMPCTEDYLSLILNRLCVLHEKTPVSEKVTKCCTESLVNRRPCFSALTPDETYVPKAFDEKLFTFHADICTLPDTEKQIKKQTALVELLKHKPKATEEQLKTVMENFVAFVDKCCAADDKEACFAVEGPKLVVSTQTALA

SMILES | composite z-score (Albumin (Bos taurus)) | composite Z-score [1] | composite z-score [2] | composite z-score [3] | composite z-score [4] | composite z-score [5] | composite z-score [6] | composite z-score (Sam68 (KHDRBS1)) | composite z-score [7] | composite z-score [8] | composite z-score [9] | composite z-score [10] | composite z-score [11] | composite z-score [12] | composite z-score [13] | composite z-score [14] | z-score [15] | composite z-score (Lefty1) | composite z-score [16] | z-score [17]
CC(C)C(O)C1C=CC2C(=O)N(C)C(=O)C2N1N1CCCCC1 (stereo not given) | 0.867 | 0.875 (inactive) | 0.143 | 0.0994 | 0.773 | 2.2 | 0.111 | 0.832 | 0.117 | 0.657 | -0.0134 | 1.11 | 0.776 | 0.447 | 0.336 | 0.329 | -0.115 | -0.146 | 0.763 | -0.686 (inactive)
C=C(C(=O)CC[C@@H](OC(=O)c1cccnc1)c1ccc(OCCO)cc1)C(C)C | -0.541 | -0.471 (inactive) | 0.123 | -0.179 | 0.0384 | -0.266 | 0.354 | 0.921 | 0.606 | 0.303 | 0.222 | 0.314 | -0.17 | -0.0579 | 1.43 | 1.16 | -0.358 | 1.21 | 0.752 | -3.48 (inactive)
CN(C)CCCC[C@@H]1NC(=O)[C@@H]2C[C@H](C(=O)NCCCCCN)[C@H](c3ccc(O)cc3)N2C1=O | 0.932 | 0.351 (inactive) | 0.0229 | -0.0478 | 0.462 | 0.984 | 0.443 | 1 | -1.76 | 1.1 | 0.637 | 0.732 | 0.91 | 0.502 | -0.126 | -0.585 | 0.393 | -0.318 | 1.09 | -0.806 (inactive)
Cc1ccc(S[C@]2(C(=O)NCCN3CCOCC3)CC(=O)N(C3CCCCC3)[C@@H]2c2ccc(CO)cc2)cc1 | 0.869 | 0.562 (inactive) | 0.0525 | -0.0621 | 0.617 | 1.83 | 0.437 | 1.16 | -0.179 | 1.07 | 1.81 | 1.21 | 1.02 | 0.611 | 0.102 | -0.262 | 1.63 | -0.299 | 0.211 | -0.125 (inactive)
COCCOC(=O)N1C(=O)[C@@]2(c3cc(C#CCC(C(=O)OC)C(=O)OC)ccc31)[C@H](c1ccccc1OCCO)N1[C@H](c3ccccc3)[C@H](c3ccccc3)OC(=O)[C@H]1[C@@H]2C(=O)Nc1nc2ccccc2s1 | 0.757 | 0.794 (inactive) | 0.261 | -0.0048 | 0.324 | 1.93 | 1.47 | 1.31 | 0.554 | 1.12 | 2.04 | 0.946 | 0.767 | 0.945 | 1.16 | 1.58 | -1.64 | 1.55 | 0.577 | -2.57 (inactive)
COc1ccc(CCNC(=O)[C@@]2(C)c3ccccc3C(=O)N(Cc3ccccc3)[C@H]2c2ccc(CO)cc2)cc1 | 0.365 | 0.247 (inactive) | 0.178 | -0.116 | 0.446 | 1.51 | 0.941 | 1.16 | 0.594 | 1.14 | 1.01 | 1.29 | 0.652 | 1 | 1.45 | 1.42 | -1.72 | 1.57 | 0.62 | 1.11 (inactive)
CCOC(=O)C=Cc1cccc(OC)c1O | 0.576 | 0.229 (inactive) | -0.426 | -0.14 | -0.288 | 0.0252 | -0.15 | 0.0147 | -1.32 | 0.149 | 0.447 | -0.311 | -0.227 | 0.102 | -0.248 | -1.13 | -1.37 | -0.679 | 0.859 | -17.6 (active)
CC(C)[C@H]1COC(=O)N1C(=O)[C@H]1[C@@H](c2ccccc2)N(c2ccccc2)O[C@@H]1C | 0.15 | 1.77 (inactive) | 0.0893 | -0.125 | -0.004 | 0.409 | -0.066 | 0.618 | 0.827 | 0.609 | -0.0372 | 0.706 | 0.201 | 0.635 | 0.562 | 0.57 | 0.78 | 0.593 | 0.127 | 0.132 (inactive)
O=C1OCCC=C[C@H]2OC34C=CCN(CCN5CCOCC5)C(=O)[C@H]3N(CCO)C(=O)[C@@H]4C12 (stereo not given in full) | -0.188 | -0.7 (inactive) | 0.16 | -0.202 | 0.72 | -0.219 | -0.193 | -1.08 | 0.112 | -0.916 | 1.07 | -0.793 | -0.379 | 0.236 | 1.11 | 0.785 | -0.849 | 0.648 | 0.418 | -0.0527 (inactive)
CC(c1ccccc1)C(O)C1C=CC2C(=O)N(c3ccccc3)C(=O)C2N1Nc1ccccc1F (stereo not given) | 0.687 | 0.0197 (inactive) | 0.0522 | -0.0483 | 0.697 | 2.21 | 0.504 | 1.17 | -0.474 | 0.77 | 1.35 | 1.2 | 0.583 | 0.994 | 0.473 | -0.645 | -0.673 | 0.226 | 0.439 | 1.94 (inactive)
COC(=O)[C@@]1(Cc2ccc(F)cc2)[C@H]2c3cc(C(=O)N4CCCC4)n(Cc4ccc(Cl)c(C(F)(F)F)c4)c3C[C@H]2CN1C(=O)c1ccccc1 | 1.02 | 0.267 (inactive) | 1.53 | 0.853 | 0.801 | 2.89 | 1.31 | 1.33 | -0.804 | 1.16 | 2.45 | 1.23 | 0.777 | 1.01 | 1.08 | -0.716 | 0.815 | -0.862 | 1.22 | 1.18 (inactive)
